In all, about 5,500 compounds went through this assay and about 2,000 (36%) were called active. Inconclusive results (about 18%) are left out. No stated cut-off is given here; in the data, active means normalized growth mostly below about 0.91 (no sharp cut-off); inconclusive means no clear call, values can overlap the other calls; inactive means mostly above about 0.92. Some of the results follow.
Test: chemical genetic growth profiling, strain panel (AID 1159580);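 further: tested at 20 µM; growth read once vehicle control cultures reached saturation at 30 °C; 1 = growth at the plate median or of vehicle wells; lower values mean less growth of the strain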
Details: growth OD

Measured: normalized growth

CC[C@@H]1[C@@H](O)N2C3C[C@H]1C1C(O)[C@]4(C[C@@H]12)c1ccccc1N(C)[C@@H]34 (some centres not stated)
inactive: S. cerevisiae deletion strains, locus YJR075W, strain HOC1, active compounds read low 0.986 | S. cerevisiae deletion strains, locus YKL009W, strain mrt4, active compounds read low 1.02 | S. cerevisiae deletion strains, locus YKL068W, active compounds read low 0.987 | S. cerevisiae deletion strains, locus YKL085W, strain MDH1 (second series), active compounds read low 0.997 | S. cerevisiae deletion strains, locus YKL085W, strain MDH1, active compounds read low 0.997 | S. cerevisiae deletion strains, locus YKL160W, strain elf1, active compounds read low 1 | S. cerevisiae deletion strains, locus YKL190W, strain CNB1, active compounds read low 0.989 | S. cerevisiae deletion strains, locus YKR001C, strain vps1, active compounds read low 0.965 | S. cerevisiae deletion strains, locus YKR026C, strain gcn3, active compounds read low 1.02 | S. cerevisiae deletion strains, locus YKR091W, strain srl3, active compounds read low 1.03 | S. cerevisiae deletion strains, locus YLL001W, strain dnm1, active compounds read low 1.02 | S. cerevisiae deletion strains, locus YLL026W, active compounds read low 1 | S. cerevisiae deletion strains, locus YLL041C, strain sdh2, active compounds read low 1.05 | S. cerevisiae deletion strains, locus YLR027C, strain aat2, active compounds read low 1.02 | S. cerevisiae deletion strains, locus YLR039C, strain RIC1, active compounds read low 0.985 | S. cerevisiae deletion strains, locus YLR058C, strain SHM2, active compounds read low 0.992 | S. cerevisiae deletion strains, locus YLR102C, strain apc9, active compounds read low 0.973 | S. cerevisiae deletion strains, locus YLR113W, strain HOG1, active compounds read low 0.996 | S. cerevisiae deletion strains, locus YLR221C, strain rsa3, active compounds read low 1.01 | S. cerevisiae deletion strains, locus YLR258W, strain gsy2, active compounds read low 1.03 | S. cerevisiae deletion strains, locus YLR262C, strain YPT6 (second series), active compounds read low 1.01 | S. cerevisiae deletion strains, locus YLR262C, strain YPT6, active compounds read low 0.984 | S. cerevisiae deletion strains, locus YLR268W, strain sec22, active compounds read low 0.935 | S. cerevisiae deletion strains, locus YLR320W, strain mms22, active compounds read low 1.01 | S. cerevisiae deletion strains, locus YLR330W, strain CHS5, active compounds read low 0.994 | S. cerevisiae deletion strains, locus YLR342W, strain FKS1 (second series), active compounds read low 1.01 | S. cerevisiae deletion strains, locus YLR342W, strain FKS1, active compounds read low 1.01 | S. cerevisiae deletion strains, locus YLR357W, strain rsc2, active compounds read low 1.09 | S. cerevisiae deletion strains, locus YLR370C, strain arc18, active compounds read low 1.03 | S. cerevisiae deletion strains, locus YLR371W, strain rom2, active compounds read low 0.975 | S. cerevisiae deletion strains, locus YLR384C, strain iki3, active compounds read low 1.03 | S. cerevisiae deletion strains, locus YLR418C, strain cdc73, active compounds read low 0.961 | S. cerevisiae deletion strains, locus YML016C, strain PPZ1, active compounds read low 0.992 | S. cerevisiae deletion strains, locus YML032C, strain rad52, active compounds read low 0.954 | S. cerevisiae deletion strains, locus YML120C, strain ndi1, active compounds read low 1.02 | S. cerevisiae deletion strains, locus YML124C, strain tub3, active compounds read low 0.982 | S. cerevisiae deletion strains, locus YMR058W, strain fet3, active compounds read low 1.01 | S. cerevisiae deletion strains, locus YMR078C, strain ctf18, active compounds read low 0.958 | S. cerevisiae deletion strains, locus YMR125W, strain sto1, active compounds read low 1.06 | S. cerevisiae deletion strains, locus YMR129W, active compounds read low 1.01 | S. cerevisiae deletion strains, locus YMR205C, strain PFK2, active compounds read low 1.03 | S. cerevisiae deletion strains, locus YMR223W, strain ubp8, active compounds read low 0.996 | S. cerevisiae deletion strains, locus YMR231W, strain pep5, active compounds read low 1.03 | S. cerevisiae deletion strains, locus YMR263W, strain SAP30, active compounds read low 1 | S. cerevisiae deletion strains, locus YMR307W, strain GAS1, active compounds read low 0.974 | S. cerevisiae deletion strains, locus YNL067W, strain RPL9B, active compounds read low 0.981 | S. cerevisiae deletion strains, locus YNL071W, strain lat1, active compounds read low 1.03 | S. cerevisiae deletion strains, locus YNL128W, strain TEP1, active compounds read low 0.991 | S. cerevisiae deletion strains, locus YNL153C, strain GIM3, active compounds read low 0.992 | S. cerevisiae deletion strains, locus YNL183C, strain NPR1, active compounds read low 0.917 | S. cerevisiae deletion strains, locus YNL209W, strain ssb2, active compounds read low 1.04 | S. cerevisiae deletion strains, locus YNL233W, strain BNI4, active compounds read low 0.977 | S. cerevisiae deletion strains, locus YNL248C, strain rpa49, active compounds read low 1.01 | S. cerevisiae deletion strains, locus YNL250W, strain rad50, active compounds read low 0.981 | S. cerevisiae deletion strains, locus YNL271C, strain bni1, active compounds read low 0.973 | S. cerevisiae deletion strains, locus YNL298W, strain CLA4, active compounds read low 0.968 | S. cerevisiae deletion strains, locus YNL307C, strain MCK1, active compounds read low 0.99 | S. cerevisiae deletion strains, locus YNL322C, strain KRE1 (second series), active compounds read low 1.05 | S. cerevisiae deletion strains, locus YNL322C, strain KRE1, active compounds read low 0.998 | S. cerevisiae deletion strains, locus YNR049C, strain mso1, active compounds read low 1.03 | S. cerevisiae deletion strains, locus YNR052C, strain pop2, active compounds read low 0.982 | S. cerevisiae deletion strains, locus YOL006C, strain TOP1, active compounds read low 0.921 | S. cerevisiae deletion strains, locus YOL012C, strain htz1 0.945 | S. cerevisiae deletion strains, locus YOL147C, strain pex11, active compounds read low 0.974 | S. cerevisiae deletion strains, locus YOR001W, strain rrp6, active compounds read low 1.02 | S. cerevisiae deletion strains, locus YOR061W, strain CKA2, active compounds read low 0.97 | S. cerevisiae deletion strains, locus YOR069W, strain VPS5, active compounds read low 0.995 | S. cerevisiae deletion strains, locus YOR070C, strain gyp1, active compounds read low 1.03 | S. cerevisiae deletion strains, locus YOR080W, strain dia2, active compounds read low 1.04 | S. cerevisiae deletion strains, locus YOR083W, strain WHI5, active compounds read low 0.979 | S. cerevisiae deletion strains, locus YOR106W, strain vam3, active compounds read low 1.04 | S. cerevisiae deletion strains, locus YOR136W, strain idh2, active compounds read low 0.98 | S. cerevisiae deletion strains, locus YOR144C, strain elg1, active compounds read low 0.962 | S. cerevisiae deletion strains, locus YOR184W, strain ser1, active compounds read low 0.97 | S. cerevisiae deletion strains, locus YOR231W, strain MKK1, active compounds read low 1.01 | S. cerevisiae deletion strains, locus YOR265W, strain rbl2, active compounds read low 1.03 | S. cerevisiae deletion strains, locus YOR270C, strain vph1, active compounds read low 1.14 | S. cerevisiae deletion strains, locus YOR290C, strain snf2, active compounds read low 1.02 | S. cerevisiae deletion strains, locus YOR316C, strain cot1, active compounds read low 0.975 | S. cerevisiae deletion strains, locus YPL051W, strain arl3, active compounds read low 1.02 | S. cerevisiae deletion strains, locus YPL055C, strain LGE1, active compounds read low 1 | S. cerevisiae deletion strains, locus YPL078C, strain atp4, active compounds read low 1.03 | S. cerevisiae deletion strains, locus YPL106C, strain sse1, active compounds read low 1.06 | S. cerevisiae deletion strains, locus YPL240C, strain hsp82, active compounds read low 1.02 | S. cerevisiae deletion strains, locus YPL241C, strain CIN2, active compounds read low 0.994 | S. cerevisiae deletion strains, locus YPL256C, strain CLN2, active compounds read low 0.982 | S. cerevisiae deletion strains, locus YPR119W, strain clb2, active compounds read low 0.972 | S. cerevisiae deletion strains, locus YPR141C, strain kar3, active compounds read low 0.979 | S. cerevisiae deletion strains, locus YPR163C, strain tif3, active compounds read low 0.966 | S. cerevisiae deletion strains, locus YPR167C, strain met16, active compounds read low 0.976 | S. cerevisiae deletion strains, strain wtn01, active compounds read low 0.963 | S. cerevisiae strains, strain wild type, active compounds read low 0.994
